Results from PubChem BioAssay AID1159580 (chemical genetic matrix, 2015).
Screen size: about 5,500 compounds; about 2,000 (36%) were called active. Another 18% or so got no clear call; they are omitted. No stated cut-off is given here; in the data, active means normalized growth mostly below about 0.91 (no sharp cut-off); inconclusive means no clear call, values can overlap the other calls; inactive means mostly above about 0.92. The list shows a part of the results.

Experiment: chemical genetic growth profiling, strain panel (AID 1159580);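 further: tested at 20 µM; growth read once vehicle control cultures reached saturation at 30 °C; 1 = growth at the plate median or of vehicle wells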
Conditions: growth OD

Measured: normalized growth

CC(=O)NCc1c(I)c(NC(C)=O)c(I)c(C(=O)O)c1I
inactive: S. cerevisiae deletion strains, locus YJR075W, strain HOC1, stronger effect = lower value 1.01 | S. cerevisiae deletion strains, locus YKL009W, strain mrt4, stronger effect = lower value 1.1 | S. cerevisiae deletion strains, locus YKL068W, stronger effect = lower value 0.977 | S. cerevisiae deletion strains, locus YKL085W, strain MDH1 (second series), stronger effect = lower value 1.01 | S. cerevisiae deletion strains, locus YKL085W, strain MDH1, stronger effect = lower value 1.01 | S. cerevisiae deletion strains, locus YKL160W, strain elf1, stronger effect = lower value 0.981 | S. cerevisiae deletion strains, locus YKL190W, strain CNB1, stronger effect = lower value 0.997 | S. cerevisiae deletion strains, locus YKR001C, strain vps1, stronger effect = lower value 1 | S. cerevisiae deletion strains, locus YKR026C, strain gcn3, stronger effect = lower value 0.994 | S. cerevisiae deletion strains, locus YKR091W, strain srl3, stronger effect = lower value 0.998 | S. cerevisiae deletion strains, locus YLL001W, strain dnm1, stronger effect = lower value 0.999 | S. cerevisiae deletion strains, locus YLL026W, stronger effect = lower value 0.991 | S. cerevisiae deletion strains, locus YLL041C, strain sdh2, stronger effect = lower value 0.995 | S. cerevisiae deletion strains, locus YLR027C, strain aat2, stronger effect = lower value 1 | S. cerevisiae deletion strains, locus YLR039C, strain RIC1, stronger effect = lower value 1 | S. cerevisiae deletion strains, locus YLR058C, strain SHM2, stronger effect = lower value 0.999 | S. cerevisiae deletion strains, locus YLR102C, strain apc9, stronger effect = lower value 0.993 | S. cerevisiae deletion strains, locus YLR113W, strain HOG1, stronger effect = lower value 1.02 | S. cerevisiae deletion strains, locus YLR221C, strain rsa3, stronger effect = lower value 0.992 | S. cerevisiae deletion strains, locus YLR258W, strain gsy2, stronger effect = lower value 1 | S. cerevisiae deletion strains, locus YLR262C, strain YPT6 (second series), stronger effect = lower value 1 | S. cerevisiae deletion strains, locus YLR262C, strain YPT6, stronger effect = lower value 0.991 | S. cerevisiae deletion strains, locus YLR268W, strain sec22, stronger effect = lower value 0.97 | S. cerevisiae deletion strains, locus YLR320W, strain mms22, stronger effect = lower value 0.978 | S. cerevisiae deletion strains, locus YLR330W, strain CHS5, stronger effect = lower value 0.992 | S. cerevisiae deletion strains, locus YLR342W, strain FKS1 (second series), stronger effect = lower value 1.04 | S. cerevisiae deletion strains, locus YLR342W, strain FKS1, stronger effect = lower value 0.999 | S. cerevisiae deletion strains, locus YLR357W, strain rsc2, stronger effect = lower value 1.01 | S. cerevisiae deletion strains, locus YLR370C, strain arc18, stronger effect = lower value 1 | S. cerevisiae deletion strains, locus YLR371W, strain rom2, stronger effect = lower value 0.99 | S. cerevisiae deletion strains, locus YLR384C, strain iki3, stronger effect = lower value 0.987 | S. cerevisiae deletion strains, locus YLR418C, strain cdc73, stronger effect = lower value 1.02 | S. cerevisiae deletion strains, locus YML016C, strain PPZ1, stronger effect = lower value 1 | S. cerevisiae deletion strains, locus YML032C, strain rad52, stronger effect = lower value 0.998 | S. cerevisiae deletion strains, locus YML120C, strain ndi1, stronger effect = lower value 0.994 | S. cerevisiae deletion strains, locus YML124C, strain tub3, stronger effect = lower value 1 | S. cerevisiae deletion strains, locus YMR058W, strain fet3, stronger effect = lower value 0.995 | S. cerevisiae deletion strains, locus YMR078C, strain ctf18, stronger effect = lower value 0.984 | S. cerevisiae deletion strains, locus YMR125W, strain sto1, stronger effect = lower value 1.02 | S. cerevisiae deletion strains, locus YMR129W, stronger effect = lower value 1 | S. cerevisiae deletion strains, locus YMR205C, strain PFK2, stronger effect = lower value 1.01 | S. cerevisiae deletion strains, locus YMR223W, strain ubp8, stronger effect = lower value 1.02 | S. cerevisiae deletion strains, locus YMR231W, strain pep5, stronger effect = lower value 0.991 | S. cerevisiae deletion strains, locus YMR263W, strain SAP30, stronger effect = lower value 0.987 | S. cerevisiae deletion strains, locus YMR307W, strain GAS1, stronger effect = lower value 1.08 | S. cerevisiae deletion strains, locus YNL067W, strain RPL9B, stronger effect = lower value 0.987 | S. cerevisiae deletion strains, locus YNL071W, strain lat1, stronger effect = lower value 1 | S. cerevisiae deletion strains, locus YNL128W, strain TEP1, stronger effect = lower value 0.988 | S. cerevisiae deletion strains, locus YNL153C, strain GIM3, stronger effect = lower value 0.999 | S. cerevisiae deletion strains, locus YNL183C, strain NPR1, stronger effect = lower value 0.963 | S. cerevisiae deletion strains, locus YNL209W, strain ssb2, stronger effect = lower value 1 | S. cerevisiae deletion strains, locus YNL233W, strain BNI4, stronger effect = lower value 1.01 | S. cerevisiae deletion strains, locus YNL248C, strain rpa49, stronger effect = lower value 0.996 | S. cerevisiae deletion strains, locus YNL250W, strain rad50, stronger effect = lower value 0.99 | S. cerevisiae deletion strains, locus YNL271C, strain bni1, stronger effect = lower value 0.989 | S. cerevisiae deletion strains, locus YNL298W, strain CLA4, stronger effect = lower value 0.995 | S. cerevisiae deletion strains, locus YNL307C, strain MCK1, stronger effect = lower value 0.997 | S. cerevisiae deletion strains, locus YNL322C, strain KRE1 (second series), stronger effect = lower value 0.989 | S. cerevisiae deletion strains, locus YNL322C, strain KRE1, stronger effect = lower value 0.994 | S. cerevisiae deletion strains, locus YNR049C, strain mso1, stronger effect = lower value 0.996 | S. cerevisiae deletion strains, locus YNR052C, strain pop2, stronger effect = lower value 0.978 | S. cerevisiae deletion strains, locus YOL006C, strain TOP1, stronger effect = lower value 0.981 | S. cerevisiae deletion strains, locus YOL012C, strain htz1 0.964 | S. cerevisiae deletion strains, locus YOL147C, strain pex11, stronger effect = lower value 0.995 | S. cerevisiae deletion strains, locus YOR001W, strain rrp6, stronger effect = lower value 1.01 | S. cerevisiae deletion strains, locus YOR061W, strain CKA2, stronger effect = lower value 1 | S. cerevisiae deletion strains, locus YOR069W, strain VPS5, stronger effect = lower value 0.998 | S. cerevisiae deletion strains, locus YOR070C, strain gyp1, stronger effect = lower value 0.998 | S. cerevisiae deletion strains, locus YOR080W, strain dia2, stronger effect = lower value 0.995 | S. cerevisiae deletion strains, locus YOR083W, strain WHI5, stronger effect = lower value 0.983 | S. cerevisiae deletion strains, locus YOR106W, strain vam3, stronger effect = lower value 0.979 | S. cerevisiae deletion strains, locus YOR136W, strain idh2, stronger effect = lower value 0.999 | S. cerevisiae deletion strains, locus YOR144C, strain elg1, stronger effect = lower value 0.984 | S. cerevisiae deletion strains, locus YOR184W, strain ser1, stronger effect = lower value 0.995 | S. cerevisiae deletion strains, locus YOR231W, strain MKK1, stronger effect = lower value 1.03 | S. cerevisiae deletion strains, locus YOR265W, strain rbl2, stronger effect = lower value 0.994 | S. cerevisiae deletion strains, locus YOR270C, strain vph1, stronger effect = lower value 1.02 | S. cerevisiae deletion strains, locus YOR290C, strain snf2, stronger effect = lower value 1.01 | S. cerevisiae deletion strains, locus YOR316C, strain cot1, stronger effect = lower value 0.986 | S. cerevisiae deletion strains, locus YPL051W, strain arl3, stronger effect = lower value 0.997 | S. cerevisiae deletion strains, locus YPL055C, strain LGE1, stronger effect = lower value 0.984 | S. cerevisiae deletion strains, locus YPL078C, strain atp4, stronger effect = lower value 1 | S. cerevisiae deletion strains, locus YPL106C, strain sse1, stronger effect = lower value 0.993 | S. cerevisiae deletion strains, locus YPL240C, strain hsp82, stronger effect = lower value 0.98 | S. cerevisiae deletion strains, locus YPL241C, strain CIN2, stronger effect = lower value 1 | S. cerevisiae deletion strains, locus YPL256C, strain CLN2, stronger effect = lower value 1.01 | S. cerevisiae deletion strains, locus YPR119W, strain clb2, stronger effect = lower value 0.999 | S. cerevisiae deletion strains, locus YPR141C, strain kar3, stronger effect = lower value 0.986 | S. cerevisiae deletion strains, locus YPR163C, strain tif3, stronger effect = lower value 1 | S. cerevisiae deletion strains, locus YPR167C, strain met16, stronger effect = lower value 0.985 | S. cerevisiae deletion strains, strain wtn01, stronger effect = lower value 0.989 | S. cerevisiae strains, strain wild type, stronger effect = lower value 1
